# From ChEMBL document CHEMBL3988442, “University of Dundee, Small-Polar-MMV Screening Library” (2021)
# Out of some 66,000 compounds screened, about 960 (1.5%) showed an effect of 50% or more. The full list was thinned out, with strong results kept by preference.
# Tested on: Trypanosoma brucei
# Test: Trypanosoma brucei 72 hour study
# Format: functional, organism-based
# Set-up: scale not given: in the data most compounds retested in dose-response had high values
structure (smiles),measurement,setting,value
CCc1cnc(CN(C)C2CCN(CC(=O)Nc3nccs3)C2)o1 (stereo not drawn),Percent Effect,10 µM,-37.99%
COc1ccc(N2Cc3nc(=O)n(Cc4cccc(F)c4)n3C2=O)cc1,Percent Effect,"30 µM, 30.03 µM",-5.99%
CCN1CCn2c(C)cnc2C12CCN(C(=O)NCC(C)C)CC2.O=C(O)C(F)(F)F,Percent Effect,"30.3 µM, […]",-30.2%
Cc1ccc(Cl)cc1NC(=O)C1CC(=O)N(Cc2ccccn2)C1 (stereo not drawn),Percent Effect,"30 µM, 30.03 µM",8.87%
O=C(Nc1ccccn1)C1CC(=O)N(Cc2ccccn2)C1 (stereo not drawn),Percent Effect,"30 µM, 30.03 µM",-8.332%
COc1ncccc1NC(=O)C1CC(=O)N(Cc2ccccn2)C1 (stereo not drawn),Percent Effect,"30 µM, 30.03 µM",55.04%
CC(C)(C)NC(=O)CCOc1cccc(F)c1,Percent Effect,10 µM,-74.47%
COc1ccccc1CN1CC[C@]2(C[C@@H](OC)CO2)C1.O=C(O)C(F)(F)F,Percent Effect,"30 µM, 30.03 µM",-26.27%
Cc1nn(C)c2c(NCCCn3cccn3)nc(C(C)C)nc12,Percent Effect,"30.3 µM, […]",-9.582%
COc1cc(C(=O)NCCCc2ccccc2)on1,Percent Effect,"30.3 µM, […]",10.61%
COc1cc(C(=O)NCCc2ccc(OC)c(OC)c2)on1,Percent Effect,"30.3 µM, […]",8.881%
COc1cc(C(=O)NCCc2ccccc2OC)on1,Percent Effect,"30.3 µM, […]",101.4%
Cc1occc1C(=O)N1CCC2(CCN(Cc3ccccn3)C2=O)C1.O=C(O)C(F)(F)F (stereo not drawn),Percent Effect,"30 µM, 30.03 µM",-18.48%
Cc1cc(C)nc(N2CCN(Cc3nccn3C)CC2)n1.O=CO,Percent Effect,"30.3 µM, […]",-2.711%
Cc1noc(C)c1CN1C[C@@H](OCc2ccccn2)[C@H]2OCCC[C@H]21.O=C(O)C(F)(F)F.O=C(O)C(F)(F)F,Percent Effect,"30 µM, 30.03 µM",-32.5%
O=C(O)C(F)(F)F.O=c1ccc2c([nH]1)CCC(NCc1ccc3c(c1)OCO3)C2 (stereo not drawn),Percent Effect,"30.3 µM, […]",-24.67%
CC(C)CCN1C2(CCN(C(=O)CN(C)C)C2)c2ccccc2S1(=O)=O.O=C(O)C(F)(F)F (stereo not drawn),Percent Effect,"30.3 µM, […]",-2.24%
COc1ccc2c(c1)OC1(CCN(Cc3ccccc3C)CC1)CC2=O,Percent Effect,"30.3 µM, […]",99.25%
same,Percent Effect,"10 mM, 10 mM as filed; unlikely as a test dose",-45.93%
COc1ccc2c(c1)OC1(CCN(Cc3cccc(C)c3)CC1)CC2=O,Percent Effect,"30.3 µM, […]",-0.9536%
same,Percent Effect,"10 mM, 10 mM as filed; unlikely as a test dose",-48.74%
COc1ccc2c(c1)OC1(CCN(Cc3ccc(C)cc3)CC1)CC2=O,Percent Effect,"30.3 µM, […]",-15.07%
same,Percent Effect,"10 mM, 10 mM as filed; unlikely as a test dose",-53.52%
COc1ncc(-c2cc(-c3ccn(C)c3)nc(N)c2C#N)cn1,Percent Effect,"30 µM, 30.03 µM",-14.16%
Cn1ccc(CN2CCC3(CCCN3CC3CC3)CC2)n1.O=C(O)C(F)(F)F.O=C(O)C(F)(F)F,Percent Effect,"30.3 µM, […]",-89.65%
CNC(=O)[C@@H]1CCO[C@@H]2CCN(Cc3ccsc3)C[C@H]21.O=C(O)C(F)(F)F,Percent Effect,"30.3 µM, […]",-300.6%
Cc1cc(=O)[nH]c(-n2nc(-c3ccccc3)cc2N)n1,Percent Effect,"30 µM, 30.03 µM",-3.849%
CN(C)C[C@@H]1CCC[C@@H]2CN(c3ncccn3)C[C@@H]21.O=C(O)C(F)(F)F,Percent Effect,"30.3 µM, […]",-12.16%
CCCc1nnc(NCCc2noc(C3CCCC3)n2)o1,Percent Effect,"30 µM, 30.03 µM",-39.45%
CN(C)c1nc2c(c(N3CCc4ccccc4C3)n1)CCNC2,Percent Effect,"30 µM, 30.03 µM",100.4%
CCN(CC)C1COc2c(cc(Br)c(C)c2Br)C1=O (stereo not drawn),Percent Effect,"30.3 µM, […]",52.72%
COc1cc(C(=O)N(Cc2ccco2)C2CC2)cc(OC)c1OC,Percent Effect,"30 µM, 30.03 µM",-6.757%
COCCn1cc(NC(=O)NCC2CCN(c3ccccc3)C2)cn1 (stereo not drawn),Percent Effect,"30 µM, 30.03 µM",-68.77%
CC(C)NC1CCc2[nH]c(=O)ccc2C1.O=C(O)C(F)(F)F (stereo not drawn),Percent Effect,"30.3 µM, […]",-14.11%
COc1ccnc(N2CCc3ccc(OC(F)F)cc3C2)n1,Percent Effect,"30.3 µM, […]",7.96%
Cc1nc(N)c2ccc(C3CCCCN3)nc2n1.Cl (stereo not drawn),Percent Effect,"30.3 µM, […]",-17.89%
COc1ccc(CN2CCn3c(C(=O)N(C)C)cnc3C2)cc1.O=C(O)C(F)(F)F,Percent Effect,"30.3 µM, […]",-109.7%
COc1cccc(Cn2c(C3CCNCC3)cc3cccnc32)c1.Cl,Percent Effect,"30.3 µM, […]",94.63%
Cn1cc(-c2ncc(C(=O)NCCCn3ccccc3=O)s2)cn1,Percent Effect,"30 µM, 30.03 µM",73.43%
COc1cccc(C(=O)N2C[C@H]3CC[C@@H]2CN(Cc2cscn2)C3)c1,Percent Effect,"30 µM, 30.03 µM",-1.998%
NC(=O)C1CN(C(=O)Nc2cc(Cl)cc(Cl)c2)CCO1 (stereo not drawn),Percent Effect,"30 µM, 30.03 µM",103.3%
CN(C)C(=O)c1cc2c(nc1NCC1CC1)CCNCC2,Percent Effect,"30.3 µM, […]",-109.7%
CN(C)[C@@H]1CN(Cc2ccccn2)C[C@H]1c1cn(C)c2ccccc12.Cl,Percent Effect,"30.3 µM, […]",22.59%
CCC(CC)C(=O)N1CCc2nc(N3CCCC3)nc(C)c2CC1,Percent Effect,"30 µM, 30.03 µM",-41.54%
O=C(NCC1OCCc2cn(CC3CC3)nc21)c1ccsc1 (stereo not drawn),Percent Effect,"30 µM, 30.03 µM",104.3%
Cn1cc(CN2C[C@@H]3COC[C@H](C(=O)Nc4cccnc4)[C@@H]3C2)cn1.O=C(O)C(F)(F)F.O=C(O)C(F)(F)F,Percent Effect,"30 µM, 30.03 µM",-8.066%
CCSc1cncc(N2CCC(C(=O)NC(C)C(C)C)CC2)n1 (stereo not drawn),Percent Effect,"30.3 µM, […]",8.608%
Cl.Cl.Cn1nc(C2CNCCO2)cc1CCOc1ccc(Cl)cc1 (stereo not drawn),Percent Effect,"30.3 µM, […]",53.46%
Cc1ccc(CNC2CCCc3c2cnn3Cc2ccccc2)s1.Cl (stereo not drawn),Percent Effect,"30.3 µM, […]",15.28%
CC(C)C(=O)N1CCC(n2nc(-c3ccco3)ccc2=O)CC1,Percent Effect,"30.3 µM, […]",-15.18%
NC(=O)c1ccccc1NC(=O)CCN1CCN(c2ccccc2)CC1,Percent Effect,"30 µM, 30.03 µM",4.761%
Cl.c1cc(NCc2ccncc2)nc(C2CCCNC2)c1 (stereo not drawn),Percent Effect,"30.3 µM, […]",-1.5%
CC(=O)N1CCCC2(C1)CN(c1nncs1)CCO2.O=C(O)C(F)(F)F (stereo not drawn),Percent Effect,"30.3 µM, […]",-90.31%
Cc1c[nH]nc1C1CCCN1Cc1ccncc1 (stereo not drawn),Percent Effect,"30.3 µM, […]",-23.61%
O=C(Nc1nccs1)c1csc(NC2CCCC2)n1,Percent Effect,"30 µM, 30.03 µM",93.86%
COc1ncccc1C(=O)N1CC[C@H]2C[C@@H](c3nccs3)O[C@@H]2C1,Percent Effect,"30 µM, 30.03 µM",-31.44%
COCCN1CCn2c(CN(C)C(C)C)cnc2C1.O=C(O)C(F)(F)F.O=C(O)C(F)(F)F,Percent Effect,"30.3 µM, […]",0.5782%
CCNC(=O)[C@@H]1C[C@@H](N)CN1Cc1ccc(Sc2ccc(C)cc2)o1,Percent Effect,"30.3 µM, […]",100.1%
O=c1c(CN2CCCCCC2)coc(O)c1CN1CCCCCC1,Percent Effect,"30 µM, 30.03 µM",14.22%
Cl.Cl.O=C([C@H]1CCCN1)N1CC2(CCNCC2)c2cc(Cl)ccc21,Percent Effect,"30.3 µM, […]",11.24%
COc1ccccc1CC1CCCN(CC(N)=O)C1 (stereo not drawn),Percent Effect,"30 µM, 30.03 µM",-11.23%
CO[C@@H]1CCN(C(=O)c2ccccn2)[C@H]1Cc1ccccc1.O=C(O)C(F)(F)F,Percent Effect,"30.3 µM, […]",3.29%
CC(C)CN1CCc2c(CN(C)Cc3ccco3)cncc2C1.Cl.Cl.Cl,Percent Effect,"30.3 µM, […]",-2.843%
CN1C(=O)CC[C@@H]2[C@H]1CCN2S(=O)(=O)Cc1ccccc1,Percent Effect,"30 µM, 30.03 µM",-49.38%
O=C(Cc1ccsc1)NCC1OCCc2cn(CC3CC3)nc21 (stereo not drawn),Percent Effect,"30 µM, 30.03 µM",10.27%
CC(C)NC(=O)N1CC[C@H]2N(C)CC[C@@]2(C(=O)Nc2cccnc2)CC1,Percent Effect,"30.3 µM, […]",-97.82%
CS(=O)(=O)N1CCO[C@@H]2CN(C(=O)N3CCOCC3)CC[C@@H]2C1,Percent Effect,"30.3 µM, […]",-93.06%
COc1ccc(C)cc1NC(=O)Nc1cnc(N2CCOCC2)nc1,Percent Effect,"30 µM, 30.03 µM",-0.7377%
Cc1nc[nH]c1CN1CCN(C(=O)CCC(F)(F)F)[C@H]2CS(=O)(=O)C[C@H]21,Percent Effect,"30 µM, 30.03 µM",50.6%
Cc1sc2c(C3CCCNC3)nc(Nc3cccc(F)c3)n2c1C.Cl (stereo not drawn),Percent Effect,"30.3 µM, […]",100.1%
CN1CCC(N2Cc3nc(N)ncc3C2=O)CC1,Percent Effect,"30.3 µM, […]",-14.03%
COc1cc(Cc2nc3c([nH]2)CC(C)(C)CNC3=O)cc(OC)c1,Percent Effect,"30 µM, 30.03 µM",-74.64%
Br.Cc1ccc(C(=O)CN(C2=NCCCCC2)c2ccccc2)cc1,Percent Effect,"30 µM, 30.03 µM",-7.636%
CCCc1cncnc1N1CCC(NCc2ccncc2)CC1,Percent Effect,"30 µM, 30.03 µM",-66.51%
CCC(CC)C(CNC(=O)Nc1cnn(CCOC)c1)N(C)C (stereo not drawn),Percent Effect,"30.3 µM, […]",100.4%
O=C(O)C(F)(F)F.O=C(O)C(F)(F)F.O=C(O)CN1CCCC2(CCN2Cc2cccc(F)c2)C1 (stereo not drawn),Percent Effect,"30.3 µM, […]",-49.81%
COc1cccc(-c2ccnc(C3CCNCC3)c2)c1,Percent Effect,"30.3 µM, […]",-11.36%
COc1cccc(CNC(=O)CCC2=Nc3ccccc3S(=O)(=O)N2)c1,Percent Effect,"30.3 µM, […]",9.218%
Cc1ccc(C(=O)N2CCOCC2C(N)=O)c(F)c1 (stereo not drawn),Percent Effect,"30 µM, 30.03 µM",-8.01%
Cc1ccc2c(c1)CN(C(=O)c1cccnc1)C(CN(C)C)CO2.Cl (stereo not drawn),Percent Effect,"30.3 µM, […]",-3.741%
COc1cccc(Nc2nc(C3CCCNC3)c3ccccn23)c1.Cl (stereo not drawn),Percent Effect,"30.3 µM, […]",-1.342%
Fc1ccc(-c2nccnc2C2CCCNC2)cc1 (stereo not drawn),Percent Effect,"30.3 µM, […]",-3.462%
O=C1CN(C(=O)c2ccc(Cl)cc2)CC(O)CN1Cc1cccs1 (stereo not drawn),Percent Effect,"30.3 µM, […]",99.92%
CCOCCCNCc1cc2c(C)cc(C)cc2n2c(=O)n(C)nc12,Percent Effect,"30.3 µM, […]",2.995%
CN1C(=O)CC(c2cnn(C)c2)C12CCN(CC1CCOCC1)CC2.O=C(O)C(F)(F)F (stereo not drawn),Percent Effect,"30.3 µM, […]",-2.852%
COCCn1cc(NC(=O)NCC(C)N2CCOCC2)cn1 (stereo not drawn),Percent Effect,"30.3 µM, […]",-22.83%
CC(C)CC(=O)N1CC(=O)c2sc(Nc3ccc(F)cc3)nc2C1,Percent Effect,"30.3 µM, […]",-26.14%
Cc1cccc(CNC(=O)CNc2cc(CO)ccc2Cl)c1,Percent Effect,"30 µM, 30.03 µM",50.69%
CC(=O)NC1CCN(c2cc(C3CCNCC3)ccn2)CC1.Cl.Cl,Percent Effect,"30.3 µM, […]",-5.403%
CC1c2ncc(Cn3cncn3)n2CCN1C(=O)c1ccsc1 (stereo not drawn),Percent Effect,"30.3 µM, […]",-6.898%
CN(C)CCn1c([C@@H]2CCCO2)cc2cccnc21.Cl,Percent Effect,"30.3 µM, […]",-17.47%
Oc1ccc(-c2c(-c3ccccc3)ncn2C[C@H]2CCCN2)cc1,Percent Effect,"30 µM, 30.03 µM",67.04%
Cc1nc(N)nc(C)c1CC(=O)NCc1ccc2nonc2c1,Percent Effect,"30 µM, 30.03 µM",-40.59%
